Each structure is given as a SMILES string. The whole screen tested about 330,000 compounds, of which about 1,400 (0.42%) were called active. The entries come from a sample that favours actives as a whole. Unmarked numbers belong to inactive results.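 How the source made its calls: active means at least 40% inhibition at 20 µM here, with at most 30% in a related deaminase screen; inactive means the rest.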

DNA dC->dU-editing enzyme APOBEC-3A (Homo sapiens), sequence (P31941 whole entry, looked up): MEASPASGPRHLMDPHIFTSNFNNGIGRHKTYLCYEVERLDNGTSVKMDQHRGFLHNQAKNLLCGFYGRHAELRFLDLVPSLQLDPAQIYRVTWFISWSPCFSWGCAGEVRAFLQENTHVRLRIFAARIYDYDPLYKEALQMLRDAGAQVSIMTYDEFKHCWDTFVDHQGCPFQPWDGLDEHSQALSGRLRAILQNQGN

This assay addresses DNA dC->dU-editing enzyme APOBEC-3A (Homo sapiens) (UniProt P31941). Put plainly: APOBEC3A ssDNA deaminase inhibitors, primary screen, selectivity assay for APOBEC3G inhibitor project, biochemical, FAM/TAMRA oligo cleavage fluorescence (AID 493011).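 Further: plate controls were A3A with DMSO for no effect and wells lacking A3A enzyme for full effect.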 The following applies: recombinant A3A, FAM/TAMRA ssDNA deamination fluorescence; at 20 µM; stronger effect = higher value.
For orientation: inhibition means the drop in the measured response relative to a control, in per cent. `CCN(CC(=O)N1CCCC1)S(=O)(=O)c1ccc(F)cc1`: the inhibition was -1.08%.
Take `Cc1ccc(C(=O)N/N=C\c2cc(Br)c(Br)o2)cn1`: the inhibition was 44.2% (active).
Next, `COc1ccc(S(=O)(=O)NCCCCOc2ccc(Cl)cc2)cc1`: -0.023%; `COc1cc(C(CCN2CCN(c3ccccc3)CC2)c2c(OC)cc(OC)c3ccc(=O)oc23)cc(OC)c1OC` (stereo unspecified): -5.74%.
`CC(=O)Nc1ccc(Nc2cc(C)nc(Nc3ccc(NC(C)=O)cc3)n2)cc1`: the inhibition was 52.3% (active).
Regarding `O=C(COc1ccccc1)Nc1ccc(N2CCN(C(=O)c3cccs3)CC2)cc1`, the inhibition was 3.22%.
Turning to `CC1(C)Oc2ccc3ccc(=O)oc3c2/C(=N/O)C1=O`, the inhibition is -5.21%.
Take `CSc1nnc(-c2ccncc2)n1CCCN1CCCC1=O`: the inhibition was 63% (active).
Turning to `Cc1ccc(NS(=O)(=O)c2ccc(C(C)C)cc2)cc1S(=O)(=O)N1CCOCC1`, the inhibition was 3.31%.
Regarding `CC(C)c1ccc(C(=O)NCCCc2ccccc2)cc1`, the inhibition was -3.9%.
Turning to `COc1ccc(C(=O)OCC(=O)NC(=O)CCSc2ccccc2)cc1`, the inhibition is 0.284%.
As to `CC(C)(C)C(=O)CSc1ccc(S(=O)(=O)N2CCCC2)cn1`, the inhibition was -1.15%.
As for `Cc1cc(C(=O)N/N=C/c2ccccn2)c2ccccc2n1`, the inhibition was -3.08%.
For the molecule `CC(=O)c1cccc(NC(=O)c2cc(C)nn2-c2ccccc2)c1`, the inhibition was -0.424%.
As to `COc1ccc(CNc2nnnn2C)cc1`, the inhibition is 63.5% (active).
Consider `CCCCn1c(N)c(N(CC(C)C)C(=O)C2CSC3(C)CCC(=O)N23)c(=O)[nH]c1=O` (stereo unspecified), for which the inhibition is 7.64%.
Consider `CCCC(=O)Nc1cccc(NC(=S)NC(=O)C(C)Oc2ccc(Cl)cc2Cl)c1` (stereo unspecified), for which the inhibition was 1.55%.
With `CCS(=O)(=O)c1ccc(-c2cccc(NC(=O)c3ccc(Br)o3)c2)nn1`, the inhibition was 95.4% (active).
`O=C(CN1CCN(S(=O)(=O)c2cc(Cl)ccc2Cl)CC1)c1ccc(O)c(O)c1`: the inhibition was -5.68%.
For `CC(=O)c1ccc(N2CCN(C(=O)c3ccc4nc[nH]c4c3)CC2)cc1`, the inhibition is -2.31%.
Next, `CCC(C)c1ccc(NC(=S)N2CCCC2)cc1` (stereo unspecified): -3.82%; `COC(=O)C[n+]1cccc2ccccc21`: 67.3% (active).
Next, `CN(C)C(=O)Cn1c(=O)n(S(=O)(=O)c2ccccc2)c2ccccc21`: 0.322%; `CN(C)/C=C1\C=C(c2ccccc2)OC1=O`: 0.636%; `CCn1c(=O)c(=O)[nH]c2c(=O)oc3ccc(S(=O)(=O)Nc4ccc(OC)cc4)cc3c21`: -3.37%.
As for `COc1ccc(-c2cc(C(=O)N/N=C/c3cccnc3)c3ccccc3n2)c(OC)c1`, the inhibition was 1.62%.
As for `COc1ccc(Cc2nnc(NC(=O)c3cc(OC)c(OC)c(OC)c3)s2)cc1OC`, the inhibition was 6.64%.
Turning to `COc1ccc(Cc2cc(-c3ccc(F)cc3)n[nH]c2=O)cc1`, the inhibition was -4.85%.
Regarding `COc1ccc(C2c3ccc(O)cc3Oc3ncn(CCCO)c(=N)c32)cc1OC` (stereo unspecified), the inhibition was 1.57%.
For `O=C(NC1CC1)C1CCCN(C(=O)NC2CCCCC2)C1` (stereo unspecified), the inhibition is -2.29%.
Consider `CC1(C)Oc2ccc3ccc(=O)oc3c2/C(=C/NCCO)C1=O`, for which the inhibition is 55.6% (active).
Consider `C[N+](C)(C)CCOP(=O)([O-])OC[C@H](O)CO`, for which the inhibition is -3.05%.
Turning to `Cc1cn(C2OC[C@@H](O)[C@@H]2CO)c(=O)[nH]c1=O` (stereo partly specified), the inhibition is -1.23%.
Turning to `COc1cc(/C=N/NC(=O)Nc2ccccc2)ccc1OCCOc1ccccc1C`, the inhibition is -4.86%.
As to `CCN1C(=S)N[C@@H](CCc2ccccc2)[C@H](C(=O)OC)[C@H]1C`, the inhibition is -3.49%.
Regarding `CCN(CC)CCCNC(=O)CCn1nc(-c2ccc(Cl)cc2)ccc1=O`, the inhibition is 98.8% (active).
On to `COCCCn1c(Cc2csc(Nc3cccc(Cl)c3)n2)nnc1SCC(=O)OC1CCCCC1`, for which the inhibition is 50.4% (active).
In the case of `O=C(Cn1cnc2ccccc2c1=O)Nc1cccc(S(=O)(=O)N2CCCCC2)c1` it was 2.51%; in that of `O=C(COC(=O)Cc1ccccc1F)NNC(=O)c1ccc(Cl)cc1`, 2.91%; in that of `COc1ccc(-c2ocnc2C(=O)Nc2ccc3c(c2)CCC3)cc1`, -0.367%.
As for `Cc1cc(C)n2nc(C(=O)Oc3ccc4c(c3)OCO4)nc2n1`, the inhibition is 0.02%.
In the case of `COc1ccc(CN(C)C(=O)c2cc(-c3ccc(C)cc3C)nc3ccccc23)c(OC)c1OC`, the inhibition is -0.735%.
`O=C(COc1ccccc1)Nc1ccc(C(=O)N2CCCC2)cc1`: the inhibition was 0.542%.
Turning to `O=C(Nc1ccc(Cl)cc1)Nc1ccc(Oc2cccnc2)nc1`, the inhibition is -3.23%.
In the case of `O=C1C2C3C=CC(C4CC34)C2C(=O)N1/N=C/c1ccc(-c2ccccc2[N+](=O)[O-])o1` (stereo unspecified) it was -4.49%.
As to `CCOC(=O)c1ccc(NC(=O)CSc2ncccn2)cc1`, the inhibition was 66.1% (active).
For the molecule `COc1ccc(-c2noc(CCC(=O)N3CCN(c4cccc(C)c4)CC3)n2)cc1`, the inhibition is 3.55%.
Next, `N#Cc1ncc(C(F)(F)F)cc1Oc1cccnc1`: 60.4% (active); `CCO[C@H]1OC(C(=O)N2CCN(Cc3ccccc3)CC2)=C[C@@H](c2cn(C(C)=O)c3ccccc23)[C@@H]1CCCO`: -2.14%.
With `N#Cc1ccsc1NC(=O)CN1CCCCC1`, the inhibition is -2.27%.
In the case of `O=C(N/N=C/C=C/c1ccccc1)C1CC1(c1ccccc1)c1ccccc1` (stereo unspecified) it was 1.87%.

Values taken from PubChem BioAssay AID493011 (Sanford-Burnham Center for Chemical Genomics, 2011).
